The structures appear in SMILES notation. Several values for one entry are separate records, joined by “and”; a condition that tells them apart may be missing. Equal entries are not always repeated. More than one record can exist for a structure, and the calls need not agree. Activity calls are given as the source filed them. The calls were made as follows: active = hit-call score of the fitted dose curve at least 0.9, where 1 is the maximum; inactive = score below 0.9.

Assay [1] is described as follows: ATG_E_Box_CIS: Attagene CIS-FACTORIAL HepG2 Assay for human Enhancer Box (E-box) (AID 2282936). The following applies: HepG2 E-box cis-reporter transcription, actives raise or lower the signal. The method in brief: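 DMSO served as negative control and baseline for bidirectional fitting. Human hepatoma HepG2 cells, transiently transfected with cis-reporter constructs, were dosed 24 h; reporter mRNA read by RT-PCR and capillary electrophoresis.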

A short description of assay [2]: ATG_M_61_CIS: Attagene CIS-FACTORIAL HepG2 Assay for M61 Transcription Factor (Internal Marker) (AID 2282937). The following applies: HepG2 Attagene CIS-FACTORIAL M61 internal marker reporter; actives raise or lower the signal. The method in brief:
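Multiplexed reporter mRNA assay, HepG2 human hepatoma cells, 24 h treatment. Signal: FAM-labelled, HpaI-digested RT-PCR fragments by CE. Fit: bidirectional, baseline DMSO.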

Assay [3] is described as follows: ATG_EGR_CIS: Attagene CIS-FACTORIAL HepG2 Assay for human Early Growth Response 1 (EGR1) (AID 2282938). The following applies: HepG2 Attagene CIS-FACTORIAL EGR reporter mRNA; actives raise or lower the signal. A digest of the protocol:
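Multiplexed cis-reporter system in human hepatoma HepG2 cells, transiently transfected. Cells are dosed for 24 h; reporter transcripts are amplified, fluorescently tagged and sized by capillary electrophoresis, with DMSO as negative control.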

A short description of assay [4]: ATG_M_19_CIS: Attagene CIS-FACTORIAL HepG2 Assay for M19 Transcription Factor (Internal Marker) (AID 2282939). The following applies: HepG2 Attagene CIS-FACTORIAL M19 internal marker reporter; actives raise or lower the signal. The method in brief:
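HepG2, MRTU transient transfection, 24 h dosing. Total RNA → RT-PCR → 6-FAM primer extension → HpaI digest → CE fluorescence. Bidirectional curve fit, DMSO negative control.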

Assay [5] can be described thus: ATG_ERE_CIS: Attagene CIS-FACTORIAL HepG2 Assay for Estrogen Response Element (ERE) (AID 2282940). The following applies: HepG2 ERE cis-reporter, Attagene RNA transcript; actives raise or lower the signal. A digest of the protocol: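 After a 24 h chemical treatment, RNA from reporter-transfected HepG2 cells is reverse-transcribed, PCR-amplified and fluorescently labelled. Fragments separated by capillary electrophoresis give reporter signal; DMSO serves as negative control.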

A short description of assay [6]: ATG_Ets_CIS: Attagene CIS-FACTORIAL HepG2 Assay for human Erythroblast Transformation Specific (ETS) (AID 2282941). The following applies: HepG2 ETS cis-reporter transcription, actives raise or lower the signal. A digest of the protocol: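 HepG2 cells transiently transfected with cis-promoter reporter transcription units were dosed for 24 h; reporter mRNA was measured by RT-PCR, 6-FAM primer extension, HpaI digestion and capillary electrophoresis, with bidirectional fitting against DMSO baseline.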

The target of assay [7] is Hepatocyte nuclear factor 3-beta (Homo sapiens) (UniProt Q9Y261). Put plainly: ATG_FoxA2_CIS: Attagene CIS-FACTORIAL HepG2 Assay for human Forkhead box A2 (FOXA2) (AID 2282942). The following applies: HepG2 cis-reporter transcription factor activity, 24 h; actives raise or lower the signal. A digest of the protocol: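 Multiplexed cis-element reporter assay in transiently transfected HepG2. Twenty-four hours post-dosing, RNA was reverse-transcribed, amplified, FAM-labelled, HpaI-digested and separated by CE. Activity gain or loss relative to DMSO.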

Assay [8] can be described thus: ATG_FoxO_CIS: Attagene CIS-FACTORIAL HepG2 Assay for human Forkhead box O (FoxO) (AID 2282943). The following applies: HepG2 Attagene cis-reporter, FoxO element, mRNA; actives raise or lower the signal. The method in brief:
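Endogenous transcription factor activity read from multiplexed cis-promoter reporter transcripts in transiently transfected HepG2, 24 h after dosing. Reporter RNA measured via RT-PCR plus capillary electrophoresis of FAM-labeled products; gain or loss relative to DMSO.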

Assay [9] in a line: ATG_GATA_CIS: Attagene CIS-FACTORIAL HepG2 Assay for human GATA Binding Protein (AID 2282944). The following applies: HepG2 GATA cis-element reporter, Attagene multiplex mRNA; actives raise or lower the signal. The method in brief: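 Cells: HepG2, transiently transfected with cis-regulated reporter transcription units. Exposure: 24 h. Detection: RT-PCR plus capillary electrophoresis of FAM-labeled fragments. Analysis: bidirectional, DMSO as baseline.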

The nature of assay [10]: ATG_GLI_CIS: Attagene CIS-FACTORIAL HepG2 Assay for human Zinc Finger Protein GLI1 (AID 2282945). The following applies: HepG2, Attagene cis-factorial reporter mRNA, GLI element; actives raise or lower the signal. A digest of the protocol: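 Bidirectional curve fits relative to DMSO, using reporter mRNA levels from RT-PCR plus capillary electrophoresis. Cells were HepG2 transiently carrying cis-regulated reporter constructs, harvested 24 h after dosing.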

Assay [11] can be described thus: ATG_GRE_CIS: Attagene CIS-FACTORIAL HepG2 Assay for human Glucocorticoid Response Elements (GRE) (AID 2282947). The following applies: HepG2 GRE cis-reporter, Attagene multiplex mRNA; actives raise or lower the signal. A digest of the protocol:
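Assay uses human hepatoma HepG2 cells transfected with cis-promoter reporter units, exposed 24 h. mRNA from reporters detected by RT-PCR plus capillary electrophoresis; DMSO serves as negative control and baseline.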

A short description of assay [12]: ATG_ISRE_CIS: Attagene CIS-FACTORIAL HepG2 Assay for human Interferon Regulatory Factor 1 (IRF1) binding to an Interferon-Stimulated Response Element (ISRE) (AID 2282948). The following applies: HepG2 ISRE cis-reporter (Attagene), mRNA transcription readout; actives raise or lower the signal. A digest of the protocol: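 HepG2 cells transiently transfected with multiplexed cis-promoter reporter units; after 24 h compound exposure, reporter mRNA quantified by RT-PCR, FAM labelling, HpaI digestion and capillary electrophoresis. Bidirectional fit versus DMSO baseline.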

Assay [13] can be described thus: ATG_M_32_CIS: Attagene CIS-FACTORIAL HepG2 Assay for M32 Transcription Factor (Internal Marker) (AID 2282949).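 Also: background control marker of the multiplexed CIS panel rather than a real target.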 The following applies: HepG2 Attagene cis-factorial M32 reporter, mRNA; actives raise or lower the signal. The method in brief: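 Internal background marker read-out: RT-PCR/capillary electrophoresis fluorescence of reporter transcripts from transiently transfected HepG2 cells after 24 h chemical exposure. Activity fitted bidirectionally relative to DMSO negative control.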

For assay [14], the target named is Hypoxia-inducible factor 1-alpha (Homo sapiens) (UniProt Q16665). Put plainly: ATG_HIF1a_CIS: Attagene CIS-FACTORIAL HepG2 Assay for human Hypoxia Inducible Factor 1 (HIF1A) (AID 2282951). The following applies: HepG2 Attagene cis-factorial HIF1a reporter transcription; actives raise or lower the signal. A digest of the protocol:
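Cis-element reporter constructs were transiently transfected into HepG2 cells, which were treated for 24 h; reporter RNA was reverse-transcribed, amplified, labelled and resolved by capillary electrophoresis.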

Assay [15] addresses Hepatocyte nuclear factor 6 (Homo sapiens) (UniProt Q9UBC0). Put plainly: ATG_HNF6_CIS: Attagene CIS-FACTORIAL HepG2 Assay for human Hepatocyte Nuclear Factor 6 (HNF6) (AID 2282952). The following applies: HepG2 Attagene cis-factorial HNF6 reporter transcription; actives raise or lower the signal. A digest of the protocol:
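Cells are HepG2 carrying transiently transfected cis-promoter reporter units. Treatment lasts 24 h, after which reporter transcripts are reverse-transcribed, amplified, FAM-labelled and sized by capillary electrophoresis. DMSO serves as baseline.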

In assay [16] the target is Heat shock factor protein 1 (Homo sapiens) (UniProt Q00613). Put plainly: ATG_HSE_CIS: Attagene CIS-FACTORIAL HepG2 Assay for human Heat Shock Transcription Factor 1 (HSE) (AID 2282953). The following applies: HepG2 HSE cis-reporter, Attagene RNA transcription; actives raise or lower the signal. A digest of the protocol:
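Reporter mRNA induction in HepG2 is measured 24 h after dosing, using transiently transfected multiplexed cis-regulated reporter units. Signal comes from capillary electrophoresis of labelled RT-PCR products, with DMSO as negative control.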

The nature of assay [17]: ATG_MRE_CIS: Attagene CIS-FACTORIAL HepG2 Assay for human Metal Responsive Element (MRE) (AID 2282954). The following applies: HepG2 MRE cis-reporter transcription, Attagene multiplex; actives raise or lower the signal. A digest of the protocol:
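After a 24 h chemical exposure, transiently transfected HepG2 cells yield RNA whose reporter sequences are amplified, FAM-labelled and sized by capillary electrophoresis. Curves are fitted bidirectionally relative to DMSO.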

Assay [18] can be described thus: ATG_PBREM_CIS: Attagene CIS-FACTORIAL HepG2 Assay for human Phenobarbital-responsive Enhancer Module (PBREM) (AID 2282955). The following applies: HepG2 PBREM cis-reporter, Attagene multiplexed transcription; actives raise or lower the signal. A digest of the protocol: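 Multiplexed cis-reporter readout in human hepatoma HepG2 cells; PBREM-regulated transcript quantified after 24 h exposure by fluorescent RT-PCR fragment analysis. Signal changes up or down fitted relative to DMSO.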

Assay [19] is described as follows: ATG_M_06_CIS: Attagene CIS-FACTORIAL HepG2 Assay for M06 Transcription Factor (Internal Marker) (AID 2282950). The following applies: HepG2 Attagene CIS-FACTORIAL M06 internal marker reporter; actives raise or lower the signal. A digest of the protocol:
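Measured 24 h post-dosing in transiently transfected HepG2 cells, this internal-marker endpoint reports reporter mRNA via RT-PCR with fluorescent primer extension and capillary electrophoresis. DMSO served as negative control and baseline for bidirectional fitting.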

Assay [20] has as its target Bile acid receptor (Homo sapiens) (UniProt Q96RI1). Put plainly: ATG_IR1_CIS: Attagene CIS-FACTORIAL HepG2 Assay for human Nuclear Receptor Subfamily 1 Group H Member 4 (NR1H4), IR1 submotif (AID 2282946). The following applies: IR1 reporter transcription, actives raise or lower the signal. A digest of the protocol:
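Cells (human HepG2) carry transiently transfected cis-promoter reporter transcription units. Compounds are incubated 24 h, total RNA is reverse-transcribed and amplified, and labelled fragments are resolved by capillary electrophoresis. Curves use DMSO as baseline.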

Chain of Hepatocyte nuclear factor 3-beta (Homo sapiens) (Q9Y261 whole entry, looked up): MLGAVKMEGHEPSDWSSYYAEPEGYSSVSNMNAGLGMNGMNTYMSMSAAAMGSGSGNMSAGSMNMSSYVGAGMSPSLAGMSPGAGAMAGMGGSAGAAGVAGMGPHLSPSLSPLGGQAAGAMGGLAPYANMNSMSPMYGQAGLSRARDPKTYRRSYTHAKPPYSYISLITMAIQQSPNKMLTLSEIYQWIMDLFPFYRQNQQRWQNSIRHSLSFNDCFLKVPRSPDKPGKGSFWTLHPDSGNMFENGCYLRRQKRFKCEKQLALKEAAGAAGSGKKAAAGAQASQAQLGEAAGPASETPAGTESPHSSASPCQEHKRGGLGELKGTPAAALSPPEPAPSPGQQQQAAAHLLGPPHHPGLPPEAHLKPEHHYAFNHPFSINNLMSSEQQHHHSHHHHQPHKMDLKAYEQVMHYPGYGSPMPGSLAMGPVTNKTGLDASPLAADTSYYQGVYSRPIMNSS
Chain of Hepatocyte nuclear factor 6 (Homo sapiens) (Q9UBC0 whole entry, looked up): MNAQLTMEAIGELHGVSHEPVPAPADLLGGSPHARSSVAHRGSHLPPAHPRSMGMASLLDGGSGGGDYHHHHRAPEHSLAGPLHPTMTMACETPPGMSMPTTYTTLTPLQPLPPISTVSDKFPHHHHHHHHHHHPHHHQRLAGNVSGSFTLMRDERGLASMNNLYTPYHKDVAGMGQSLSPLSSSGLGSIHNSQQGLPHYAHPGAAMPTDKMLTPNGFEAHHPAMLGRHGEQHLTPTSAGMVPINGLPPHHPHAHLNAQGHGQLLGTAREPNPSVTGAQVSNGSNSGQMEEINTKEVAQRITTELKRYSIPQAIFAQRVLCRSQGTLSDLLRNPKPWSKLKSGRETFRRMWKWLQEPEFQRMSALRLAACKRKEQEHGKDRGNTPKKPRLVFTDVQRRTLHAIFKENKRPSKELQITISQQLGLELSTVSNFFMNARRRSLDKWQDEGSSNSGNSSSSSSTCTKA
Chain of Hypoxia-inducible factor 1-alpha (Homo sapiens) (Q16665 whole entry, looked up): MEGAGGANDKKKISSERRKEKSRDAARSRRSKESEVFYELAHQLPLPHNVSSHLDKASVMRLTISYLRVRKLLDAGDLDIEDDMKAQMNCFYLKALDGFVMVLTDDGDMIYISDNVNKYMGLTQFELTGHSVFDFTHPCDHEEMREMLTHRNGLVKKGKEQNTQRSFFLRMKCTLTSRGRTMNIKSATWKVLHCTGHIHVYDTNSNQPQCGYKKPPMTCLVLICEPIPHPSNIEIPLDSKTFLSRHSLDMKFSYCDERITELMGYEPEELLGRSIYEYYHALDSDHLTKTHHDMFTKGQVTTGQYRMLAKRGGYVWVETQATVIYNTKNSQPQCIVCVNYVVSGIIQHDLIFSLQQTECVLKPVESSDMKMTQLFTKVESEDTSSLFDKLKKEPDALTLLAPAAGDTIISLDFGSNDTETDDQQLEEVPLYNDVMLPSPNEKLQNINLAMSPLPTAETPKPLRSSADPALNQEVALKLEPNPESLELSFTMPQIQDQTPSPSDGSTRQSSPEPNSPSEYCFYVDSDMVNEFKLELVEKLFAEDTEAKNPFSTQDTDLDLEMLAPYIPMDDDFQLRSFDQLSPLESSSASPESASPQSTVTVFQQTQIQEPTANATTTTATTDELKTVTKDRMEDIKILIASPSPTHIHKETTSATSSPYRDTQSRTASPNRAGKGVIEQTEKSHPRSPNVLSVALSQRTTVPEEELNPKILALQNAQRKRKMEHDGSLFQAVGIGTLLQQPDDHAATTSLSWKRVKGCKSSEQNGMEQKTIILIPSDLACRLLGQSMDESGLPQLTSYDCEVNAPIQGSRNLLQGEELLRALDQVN
Chain of Heat shock factor protein 1 (Homo sapiens) (Q00613 whole entry, looked up): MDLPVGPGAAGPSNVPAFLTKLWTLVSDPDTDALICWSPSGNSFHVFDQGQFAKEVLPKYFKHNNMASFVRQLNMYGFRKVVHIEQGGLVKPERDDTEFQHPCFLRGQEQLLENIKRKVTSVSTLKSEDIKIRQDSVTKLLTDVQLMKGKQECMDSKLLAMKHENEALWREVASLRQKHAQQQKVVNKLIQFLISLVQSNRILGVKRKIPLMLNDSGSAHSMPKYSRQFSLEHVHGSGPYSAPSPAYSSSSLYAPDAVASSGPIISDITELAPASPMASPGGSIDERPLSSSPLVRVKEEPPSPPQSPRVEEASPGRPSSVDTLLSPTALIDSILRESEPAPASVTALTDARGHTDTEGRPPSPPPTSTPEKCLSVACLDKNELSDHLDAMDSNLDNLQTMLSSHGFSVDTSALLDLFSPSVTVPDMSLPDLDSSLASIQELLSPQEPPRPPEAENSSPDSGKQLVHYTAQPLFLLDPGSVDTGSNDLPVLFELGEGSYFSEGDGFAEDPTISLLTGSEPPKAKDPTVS
Chain of Bile acid receptor (Homo sapiens) (Q96RI1 whole entry, looked up, the tested form may be a part): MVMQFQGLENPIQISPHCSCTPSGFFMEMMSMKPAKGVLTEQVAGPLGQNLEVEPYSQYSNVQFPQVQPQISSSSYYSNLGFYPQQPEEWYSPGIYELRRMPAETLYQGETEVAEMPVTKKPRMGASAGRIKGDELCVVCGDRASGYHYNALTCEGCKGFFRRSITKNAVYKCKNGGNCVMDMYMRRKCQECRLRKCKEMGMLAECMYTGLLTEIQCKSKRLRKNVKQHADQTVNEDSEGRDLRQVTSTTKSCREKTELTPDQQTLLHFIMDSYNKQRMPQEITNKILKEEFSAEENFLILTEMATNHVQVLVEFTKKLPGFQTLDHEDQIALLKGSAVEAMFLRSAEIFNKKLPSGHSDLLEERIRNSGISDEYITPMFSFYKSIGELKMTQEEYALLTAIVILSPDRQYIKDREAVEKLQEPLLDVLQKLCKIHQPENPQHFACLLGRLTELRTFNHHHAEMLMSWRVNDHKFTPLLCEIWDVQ

Take `CCCCCCOC(=O)c1ccccc1C(=O)OCCCCCC`: the result in [1], in assay [2], in assay [3], in assay [4], in [6] and in assay [7] was inactive. For the same compound, the call in assay [8], in [9], in assay [10], in assay [11], in assay [12] and in assay [13] was inactive. Moreover, the compound was called inactive in assay [14], in assay [15], in [16], in assay [17] and in assay [18]. For the same compound, the AC50 (usually the midpoint of the concentration-response curve, whichever way the signal moves) in assay [5] is 4.15 µM (active).

Take `CCCN(CCC)N=O`: the outcome in assay [1], in assay [2], in [3], in assay [4], in assay [6] and in assay [7] was inactive. In addition, the compound was called inactive in assay [8], in assay [9], in assay [10], in assay [11], in [12] and in assay [13]. For the same compound, the compound was called inactive in assay [19], in [14], in [15], in assay [16], in assay [17] and in [18]. Moreover, the AC50 in assay [5] was 46.4 µM (active).

`C=CC(=O)NCNC(=O)C=C`: the outcome in assay [1], in assay [2], in assay [3], in assay [4], in assay [5] and in assay [6] was inactive. The call in assay [7], in [8], in assay [9], in [10], in assay [11] and in assay [12] was inactive. In addition, the compound was called inactive in [13], in [19], in assay [14], in [15], in assay [16] and in assay [17]. Also, in assay [18], the result was inactive.

As to `Cc1cccc([N+](=O)[O-])c1`, the result in [1], in [2], in assay [3], in assay [4], in [5] and in [6] was inactive. Also, the result in assay [7], in assay [8], in assay [9], in assay [10], in [20] and in assay [11] was inactive. Besides, the outcome in assay [12], in assay [13], in assay [15], in assay [16] and in [17] was inactive. In addition, in assay [14], the AC50 is 181 µM (active).

In the case of `CN(C)CCO`, the result in assay [1], in [2], in assay [3], in [4], in assay [5] and in assay [6] was inactive. Also, the call in assay [7], in [8], in assay [9], in [10], in [11] and in assay [12] was inactive. Also, the call in assay [13], in assay [14], in assay [15], in [16], in assay [17] and in assay [18] was inactive.

Consider `Clc1ccc(C(c2ccccc2Cl)C(Cl)(Cl)Cl)cc1` (stereo unspecified), for which the result in assay [1], in assay [2], in [3], in assay [4], in assay [6] and in [7] was inactive. Besides, the outcome in [8], in assay [9], in assay [10], in [11], in [12] and in [13] was inactive. Also, the call in assay [19], in [14], in [15], in assay [16], in assay [17] and in assay [18] was inactive. For the same compound, the AC50 was 874 nM (active) [middle of 4 runs] in assay [5]; 135 µM (active) in [7]; 70.5 µM (active) and 82.3 µM (active) in [12]; 18.4 µM (active) in assay [14]; 50.7 µM (active) and 94.6 µM (active) in assay [16]; 70.5 µM (active) and 36.9 µM (active) in assay [17].

Source of the values: PubChem BioAssay (EPA / NIEHS).
